Where a structure was tested more than once in an assay, its records may differ in their call. Calls of active or inactive are those of the source. How the source made its calls: active means hit-call score of the fitted dose curve at least 0.9, where 1 is the maximum; inactive means score below 0.9.
Legend:
[1] = ATG_E_Box_CIS: Attagene CIS-FACTORIAL HepG2 Assay for human Enhancer Box (E-box) (AID 2282936); settings: HepG2 E-box cis-reporter transcription, actives raise or lower the signal
In short: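 Cells: HepG2 (human liver), transient MRTU transfection. Exposure 24 h. RNA → oligo(dT) RT → PCR → 6-FAM label → HpaI → CE. Activity fitted both directions relative to DMSO.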

[2] = ATG_EGR_CIS: Attagene CIS-FACTORIAL HepG2 Assay for human Early Growth Response 1 (EGR1) (AID 2282938); settings: HepG2 Attagene CIS-FACTORIAL EGR reporter mRNA; actives raise or lower the signal
In short: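 Endpoint derived by bidirectional fitting versus DMSO vehicle. Method: cis-promoter reporter units transfected into HepG2, 24 h dosing, RNA isolation, RT-PCR with 6-FAM primer extension and HpaI digestion, then capillary electrophoresis fluorescence detection.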

[3] = ATG_M_19_CIS: Attagene CIS-FACTORIAL HepG2 Assay for M19 Transcription Factor (Internal Marker) (AID 2282939); settings: HepG2 Attagene CIS-FACTORIAL M19 internal marker reporter; actives raise or lower the signal
In short: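 In this multiplexed cell assay, transiently transfected HepG2 reporter units report endogenous transcription-factor activity; after 24 hours of treatment, labelled reporter cDNA fragments are quantified by capillary electrophoresis and fitted bidirectionally against DMSO.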

[4] = ATG_ERE_CIS: Attagene CIS-FACTORIAL HepG2 Assay for Estrogen Response Element (ERE) (AID 2282940); settings: HepG2 ERE cis-reporter, Attagene RNA transcript; actives raise or lower the signal
In short: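 Measuring endogenous transcription factor output, the assay doses transfected HepG2 cells for 24 hours and quantifies reporter transcripts by fluorescent RT-PCR and capillary electrophoresis, with DMSO as baseline.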

[5] = ATG_Ets_CIS: Attagene CIS-FACTORIAL HepG2 Assay for human Erythroblast Transformation Specific (ETS) (AID 2282941); settings: HepG2 ETS cis-reporter transcription, actives raise or lower the signal
In short: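 After transient cis-reporter transfection, HepG2 cells receive test chemical for 24 h. Reporter mRNA levels, measured by RT-PCR and capillary electrophoresis fluorescence, are analysed bidirectionally relative to the DMSO baseline.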

[6] = target: Hepatocyte nuclear factor 3-beta (Homo sapiens) (UniProt Q9Y261); experiment: ATG_FoxA2_CIS: Attagene CIS-FACTORIAL HepG2 Assay for human Forkhead box A2 (FOXA2) (AID 2282942); settings: HepG2 cis-reporter transcription factor activity, 24 h; actives raise or lower the signal
Chain of Hepatocyte nuclear factor 3-beta (Homo sapiens) (Q9Y261 whole entry, looked up): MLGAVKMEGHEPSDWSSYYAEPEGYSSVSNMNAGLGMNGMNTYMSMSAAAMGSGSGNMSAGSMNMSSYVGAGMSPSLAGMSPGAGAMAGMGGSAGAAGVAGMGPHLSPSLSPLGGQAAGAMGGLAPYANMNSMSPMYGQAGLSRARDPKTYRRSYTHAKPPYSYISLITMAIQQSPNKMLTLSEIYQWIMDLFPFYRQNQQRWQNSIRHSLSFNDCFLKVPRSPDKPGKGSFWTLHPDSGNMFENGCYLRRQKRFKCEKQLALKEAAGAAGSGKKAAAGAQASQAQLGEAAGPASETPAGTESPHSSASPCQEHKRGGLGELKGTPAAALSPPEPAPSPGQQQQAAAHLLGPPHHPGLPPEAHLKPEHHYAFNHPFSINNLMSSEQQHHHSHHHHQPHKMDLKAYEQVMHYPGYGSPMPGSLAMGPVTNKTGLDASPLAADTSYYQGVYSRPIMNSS
In short: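 Measured: reporter mRNA induction or loss in HepG2 transiently carrying multiple cis-regulated reporter units, 24 h after dosing. Quantified by RT-PCR plus capillary electrophoresis, normalised to DMSO.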

[7] = ATG_FoxO_CIS: Attagene CIS-FACTORIAL HepG2 Assay for human Forkhead box O (FoxO) (AID 2282943); settings: HepG2 Attagene cis-reporter, FoxO element, mRNA; actives raise or lower the signal
In short: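 HepG2, transient MRTU transfection (cis element, endogenous TFs). Dose 24 h. TriZol RNA → oligo(dT) RT → PCR → 6-FAM primer extension → HpaI cut → CE. Gain/loss vs DMSO.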

[8] = ATG_GATA_CIS: Attagene CIS-FACTORIAL HepG2 Assay for human GATA Binding Protein (AID 2282944); settings: HepG2 GATA cis-element reporter, Attagene multiplex mRNA; actives raise or lower the signal
In short: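 Measures endogenous transcription factor-driven reporter mRNA in HepG2 cells transiently carrying cis-regulated constructs. 24 h dosing; RNA via oligo(dT) reverse transcription, PCR, HpaI digestion, capillary electrophoresis; fitted relative to DMSO.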

[9] = ATG_GLI_CIS: Attagene CIS-FACTORIAL HepG2 Assay for human Zinc Finger Protein GLI1 (AID 2282945); settings: HepG2, Attagene cis-factorial reporter mRNA, GLI element; actives raise or lower the signal
In short: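 Bidirectional curve fits relative to DMSO, using reporter mRNA levels from RT-PCR plus capillary electrophoresis. Cells were HepG2 transiently carrying cis-regulated reporter constructs, harvested 24 h after dosing.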

[10] = ATG_GRE_CIS: Attagene CIS-FACTORIAL HepG2 Assay for human Glucocorticoid Response Elements (GRE) (AID 2282947); settings: HepG2 GRE cis-reporter, Attagene multiplex mRNA; actives raise or lower the signal
In short: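 Transient MRTU transfection of human HepG2 liver cells; cis-regulated reporters report endogenous factors. 24 h dosing → RNA isolation → RT-PCR → 6-FAM primer extension → HpaI cut → CE fragment analysis. Bidirectional fit, DMSO negative control.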

[11] = ATG_ISRE_CIS: Attagene CIS-FACTORIAL HepG2 Assay for human Interferon Regulatory Factor 1 (IRF1) binding to an Interferon-Stimulated Response Element (ISRE) (AID 2282948); settings: HepG2 ISRE cis-reporter (Attagene), mRNA transcription readout; actives raise or lower the signal
In short: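 Quantitation relies on labelled RT-PCR fragments separated by capillary electrophoresis. Human HepG2 cells bearing cis-promoter reporter constructs were treated 24 h; DMSO served as baseline for bidirectional fitting.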

[12] = ATG_M_32_CIS: Attagene CIS-FACTORIAL HepG2 Assay for M32 Transcription Factor (Internal Marker) (AID 2282949); settings: HepG2 Attagene cis-factorial M32 reporter, mRNA; actives raise or lower the signal;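 further: background control marker of the multiplexed CIS panel rather than a real target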
In short: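 HepG2 cells transiently transfected with multiplexed cis-regulated reporter units, dosed 24 h. Reporter mRNA quantified by RT-PCR, 6-FAM labelling, HpaI digestion and capillary electrophoresis; bidirectional fit vs DMSO.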

[13] = ATG_M_06_CIS: Attagene CIS-FACTORIAL HepG2 Assay for M06 Transcription Factor (Internal Marker) (AID 2282950); settings: HepG2 Attagene CIS-FACTORIAL M06 internal marker reporter; actives raise or lower the signal
In short: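 One of many multiplexed endpoints: HepG2 reporter mRNA after 24 h dosing, detected by RT-PCR and capillary electrophoresis fluorescence; gain or loss of signal analysed against DMSO.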

[14] = target: Hypoxia-inducible factor 1-alpha (Homo sapiens) (UniProt Q16665); experiment: ATG_HIF1a_CIS: Attagene CIS-FACTORIAL HepG2 Assay for human Hypoxia Inducible Factor 1 (HIF1A) (AID 2282951); settings: HepG2 Attagene cis-factorial HIF1a reporter transcription; actives raise or lower the signal
Chain of Hypoxia-inducible factor 1-alpha (Homo sapiens) (Q16665 whole entry, looked up): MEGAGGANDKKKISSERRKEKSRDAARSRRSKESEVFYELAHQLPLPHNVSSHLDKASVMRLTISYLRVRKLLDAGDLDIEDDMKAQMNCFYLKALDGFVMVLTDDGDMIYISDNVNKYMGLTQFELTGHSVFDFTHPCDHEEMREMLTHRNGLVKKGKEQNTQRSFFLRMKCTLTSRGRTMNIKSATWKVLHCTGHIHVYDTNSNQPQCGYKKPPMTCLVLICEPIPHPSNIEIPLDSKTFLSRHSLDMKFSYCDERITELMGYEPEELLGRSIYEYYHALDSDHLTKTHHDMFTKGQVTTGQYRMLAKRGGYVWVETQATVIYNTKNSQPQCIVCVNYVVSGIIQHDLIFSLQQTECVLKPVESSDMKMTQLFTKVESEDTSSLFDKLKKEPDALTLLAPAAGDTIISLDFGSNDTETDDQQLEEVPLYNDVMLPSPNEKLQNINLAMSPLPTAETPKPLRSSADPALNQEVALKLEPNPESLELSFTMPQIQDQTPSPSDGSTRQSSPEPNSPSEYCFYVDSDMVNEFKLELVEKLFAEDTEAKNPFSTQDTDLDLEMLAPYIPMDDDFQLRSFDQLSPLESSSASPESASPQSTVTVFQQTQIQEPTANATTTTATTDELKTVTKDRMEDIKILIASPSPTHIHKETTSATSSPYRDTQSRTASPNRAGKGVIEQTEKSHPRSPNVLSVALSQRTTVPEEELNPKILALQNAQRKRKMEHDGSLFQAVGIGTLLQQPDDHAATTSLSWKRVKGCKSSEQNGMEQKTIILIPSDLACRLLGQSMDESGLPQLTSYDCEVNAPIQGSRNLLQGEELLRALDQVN
In short: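 Dosed 24 h, transfected HepG2 cells yielded total RNA whose reporter transcripts were RT-PCR-amplified and sized by capillary electrophoresis using fluorescent labelling; DMSO defined baseline, with gain and loss of signal both fitted.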

[15] = target: Hepatocyte nuclear factor 6 (Homo sapiens) (UniProt Q9UBC0); experiment: ATG_HNF6_CIS: Attagene CIS-FACTORIAL HepG2 Assay for human Hepatocyte Nuclear Factor 6 (HNF6) (AID 2282952); settings: HepG2 Attagene cis-factorial HNF6 reporter transcription; actives raise or lower the signal
Chain of Hepatocyte nuclear factor 6 (Homo sapiens) (Q9UBC0 whole entry, looked up): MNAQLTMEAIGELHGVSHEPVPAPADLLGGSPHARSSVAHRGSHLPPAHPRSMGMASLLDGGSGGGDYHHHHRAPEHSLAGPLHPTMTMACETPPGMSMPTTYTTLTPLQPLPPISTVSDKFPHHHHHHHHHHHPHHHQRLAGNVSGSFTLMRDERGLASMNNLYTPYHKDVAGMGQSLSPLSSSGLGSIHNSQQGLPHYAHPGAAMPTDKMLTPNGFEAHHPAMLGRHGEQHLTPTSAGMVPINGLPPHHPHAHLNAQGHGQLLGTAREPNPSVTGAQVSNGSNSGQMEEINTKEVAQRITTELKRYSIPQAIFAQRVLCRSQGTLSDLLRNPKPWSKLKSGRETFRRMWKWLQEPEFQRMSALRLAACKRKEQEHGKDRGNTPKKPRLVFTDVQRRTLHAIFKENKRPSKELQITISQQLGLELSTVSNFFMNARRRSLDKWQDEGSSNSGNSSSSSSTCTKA
In short: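 HepG2 cells transiently transfected with cis-element-driven multiple reporter transcription units, dosed 24 h; reporter mRNA quantified by RT-PCR, FAM primer extension, HpaI digestion and capillary electrophoresis; bidirectional fit versus DMSO baseline.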

[16] = target: Heat shock factor protein 1 (Homo sapiens) (UniProt Q00613); experiment: ATG_HSE_CIS: Attagene CIS-FACTORIAL HepG2 Assay for human Heat Shock Transcription Factor 1 (HSE) (AID 2282953); settings: HepG2 HSE cis-reporter, Attagene RNA transcription; actives raise or lower the signal
Chain of Heat shock factor protein 1 (Homo sapiens) (Q00613 whole entry, looked up): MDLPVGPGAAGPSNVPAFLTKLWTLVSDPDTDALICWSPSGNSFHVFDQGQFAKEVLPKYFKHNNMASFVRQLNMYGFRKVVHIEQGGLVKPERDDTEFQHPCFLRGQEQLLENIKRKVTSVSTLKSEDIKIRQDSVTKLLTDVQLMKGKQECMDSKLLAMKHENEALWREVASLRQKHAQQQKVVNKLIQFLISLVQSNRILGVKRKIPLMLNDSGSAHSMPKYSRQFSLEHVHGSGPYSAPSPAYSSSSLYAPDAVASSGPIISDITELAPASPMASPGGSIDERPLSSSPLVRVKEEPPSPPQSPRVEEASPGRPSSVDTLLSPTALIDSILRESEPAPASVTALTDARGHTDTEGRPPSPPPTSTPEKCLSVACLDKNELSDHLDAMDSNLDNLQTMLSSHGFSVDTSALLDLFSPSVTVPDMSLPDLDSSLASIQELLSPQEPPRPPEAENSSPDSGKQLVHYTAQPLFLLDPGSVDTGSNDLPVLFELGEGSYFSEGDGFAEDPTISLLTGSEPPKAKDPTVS
In short: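 Using HepG2 with transfected cis-driven reporter constructs, compound effects on endogenous factor activity are scored as reporter mRNA change at 24 h. Detection: RT-PCR, HpaI digestion, capillary electrophoresis; bidirectional fitting to DMSO.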

[17] = ATG_MRE_CIS: Attagene CIS-FACTORIAL HepG2 Assay for human Metal Responsive Element (MRE) (AID 2282954); settings: HepG2 MRE cis-reporter transcription, Attagene multiplex; actives raise or lower the signal
In short: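 Transient MRTU transfection of HepG2 (FuGene 6); 24 h dosing; total RNA → oligo(dT) RT, PCR, 6-FAM primer extension, HpaI cut, CE. Bidirectional fit vs DMSO.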

[18] = target: Paired box protein Pax-6 (Homo sapiens) (UniProt P26367); experiment: ATG_Pax6_CIS: Attagene CIS-FACTORIAL HepG2 Assay for human Paired Box 6 (PAX6) (AID 2282956); settings: HepG2 CIS-FACTORIAL PAX6 reporter transcription, RNA readout; actives raise or lower the signal
Chain of Paired box protein Pax-6 (Homo sapiens) (P26367 whole entry, looked up): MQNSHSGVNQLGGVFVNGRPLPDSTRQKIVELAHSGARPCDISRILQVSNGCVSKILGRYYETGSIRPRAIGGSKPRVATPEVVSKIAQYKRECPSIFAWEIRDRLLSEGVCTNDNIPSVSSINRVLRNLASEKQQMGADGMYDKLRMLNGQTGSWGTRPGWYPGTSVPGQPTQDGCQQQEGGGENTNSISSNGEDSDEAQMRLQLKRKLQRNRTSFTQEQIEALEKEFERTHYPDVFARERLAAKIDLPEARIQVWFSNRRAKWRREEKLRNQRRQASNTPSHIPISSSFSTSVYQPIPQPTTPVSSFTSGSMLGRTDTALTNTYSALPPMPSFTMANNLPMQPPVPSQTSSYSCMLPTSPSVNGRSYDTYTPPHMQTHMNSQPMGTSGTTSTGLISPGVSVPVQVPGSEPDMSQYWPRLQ
In short: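 After twenty-four hours of chemical exposure, transfected HepG2 cells are harvested for RNA. Cis-promoter reporter transcripts are amplified, fluorescently labelled and sized by capillary electrophoresis, with gain and loss of signal scored against DMSO.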

[19] = ATG_PBREM_CIS: Attagene CIS-FACTORIAL HepG2 Assay for human Phenobarbital-responsive Enhancer Module (PBREM) (AID 2282955); settings: HepG2 PBREM cis-reporter, Attagene multiplexed transcription; actives raise or lower the signal
In short: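 Transfected liver-derived HepG2 cells exposed 24 h; PBREM reporter transcript quantified via RT-PCR and capillary electrophoresis, with activity in either direction referenced to DMSO.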

Measured: AC50

Cc1cccc(C)c1N
not listed: [19]
inactive: all other assays above

C=CC(=O)NCNC(=O)C=C
inactive: all assays above

Clc1ccc(Cl)cc1
inactive: [1] | [2] | [3] | [4] | [5] | [6] | [7] | [8] | [9] | [10] | [11] | [12] | [13] | [14] | [15] | [16] | [17] | [19] | [18]
active: [14] 5.24 µM | [16] 179 µM

OCC(O)CO
inactive: [1] | [2] | [3] | [4] | [5] | [6] | [7] | [8] | [9] | [10] | [11] | [12] | [13] | [14] | [15] | [16] | [17] | [18]
active: [4] 76.6 µM

O=C(NC(=O)c1cc(F)c(F)cc1Cl)Nc1cc(F)ccc1N1CCC(C(=O)O)CC1
not listed: [19]
inactive: all other assays above

CN(C)c1nc(=O)n(C2CCCCC2)c(=O)n1C
not listed: [10]
inactive: all other assays above

C=CC(N)=O
active: [14] 26 µM
not listed: [19]
inactive: all other assays above

Source: PubChem BioAssay (EPA / NIEHS)
